Experimental data published in PubChem BioAssay.
Several values for one entry are separate records, joined by “and”; a condition that tells them apart may be missing. Equal entries are not always repeated. Activity calls are given as the source filed them.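 Rule for the calls, unless noted: active = thallium flux through the channel raised or lowered by more than 3 SD from vehicle-only wells, actives on both sides; inactive = the rest.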

Tests used:
[1] = modulation of C. elegans fzo-1 (AID 1259413; call rule not given here;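 note: fzo-1 mutant C. elegans worms in liquid wells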); details: C. elegans fzo-1 modulator screen, mean read-out; stronger effect = higher value
[2] = P. berghei load reduction in hepatocytes – cell-based, HepG2, luciferase luminescence, HepG2 viability, primary screen (AID 624349; in the data active = parasite load remaining mostly below about 12%, no sharp cut-off; inactive = mostly above about 10%;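 note: 100% = mean of DMSO negative control wells on the same plate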); details: P. berghei liver stage in HepG2, luciferase luminescence, concentration not given here; parasite load remaining: stronger effect = lower value; viability: measured here: HepG2 viability without parasites
[3] = signal quenchers or enhancers, Cy5 substrate/SSB – biochemical, NIH Clinical Collection, E. coli SSB, artefact control for HCV NS3 helicase inhibitor project (AID 743268; call rule not given here); details: Cy5-oligo bound E. coli SSB, fluorescence interference
[4] = system: Hepatitis C virus NS3 helicase; test: blockers of NS3h binding to DNA – biochemical, fluorescence polarization, NIH Clinical Collection, primary screen (AID 743270; call rule not given here); details: NS3 helicase binding to Cy5-dT15 DNA, stronger effect = higher value, concentration not given here
[5] = target: Single-stranded DNA-binding protein (Escherichia coli (strain K12)) (UniProt P0AGE0); test: SSB-ssDNA binding inhibitors – biochemical, fluorescence polarization, NIH Clinical Collection, counter-screen for HCV NS3 helicase inhibitor project (AID 743271; in the data active = inhibition above about 28%); details: E. coli SSB-DNA binding, stronger effect = higher value, concentration not given here
[6] = compounds distorting NS3 helicase fluorescence signal – biochemical, NIH Clinical Collection, artefact control for HCV NS3 helicase inhibitor project (AID 743272; call rule not given here;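 note: HCV NS3 helicase with a Cy5 labelled single stranded DNA probe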); details: fluorescence interference counterscreen, HCV NS3 helicase assay; stronger effect = lower value
[7] = viability loss with induced miR-34 in A549 – imaging, A549 dox-inducible miR-34, nuclei and caspase counts, primary screen (AID 1347080;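 active = compounds whose cell count with miR-34 switched on is under 0.7 times the count with it off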); details: A549 miR-34 inducible, Hoechst nuclei count, 48 h
[8] = galactose survival enhancers in mitochondrial complex I cybrids – cell-based, galactose medium, ATP luminescence, primary screen (AID 1645843;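 active = z-score of at least 1.8 in each of two replicates, scored against plate mean and spread of sample wells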;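 note: positive z means more ATP and so rescue of galactose-driven cybrid death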); details: complex I mutant cybrid cells, 72 h, stronger effect = higher value
F380Y = test: BK channel mutant inhibitors and activators – cell-based, U2OS BacMam, thallium flux, beta subunits, selectivity assay, profiling panel (AID 1259406); details: U2OS BacMam BK variants, at 30 µM;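 note: initial slope of Thallos dye fluorescence rise after thallium is added; log ratio against the mean of 0.3% DMSO vehicle wells on the same plate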
F380Y/beta2Delta = test: as above; details: U2OS BacMam BK variants, at 30 µM
[9] = target: Calcium-activated potassium channel subunit alpha-1 (Homo sapiens) + Leucine-rich repeat-containing protein 26 (Homo sapiens) (UniProt Q12791+Q2I0M4); test: as above; details: U2OS BacMam BK variants, F380Y/Slo1WT/gamma1, at 30 µM
R275C = test: as above; details: U2OS BacMam BK variants, at 30 µM
R275C/beta1 = test: as above; details: U2OS BacMam BK variants, at 30 µM
R275C/beta2Delta = test: as above; details: U2OS BacMam BK variants, at 30 µM
[10] = system: Neuropilin-2 / VEGF-C interaction (human); test: small molecules blocking Neuropilin-2/VEGF-C interaction – biochemical, microplate binding format, z-score (AID 743281; call rule not given here); details: microplate NRP2/VEGF-C binding assay; stronger effect = lower value
F380Y/beta1 = test: BK channel mutant inhibitors and activators – cell-based, U2OS BacMam, thallium flux, beta subunits, selectivity assay, profiling panel (AID 1259406); details: U2OS BacMam BK variants, at 30 µM;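 note: initial slope of Thallos dye fluorescence rise after thallium is added; log ratio against the mean of 0.3% DMSO vehicle wells on the same plate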
F380Y/beta4 = test: as above; details: U2OS BacMam BK variants, at 30 µM
R275C/beta4 = test: as above; details: U2OS BacMam BK variants, at 30 µM
R275C/Slo1WT/beta2 = test: as above; details: U2OS BacMam BK variants, at 30 µM
[11] = stronger effect = lower value, cell number ratio, induced over uninduced
[12] = measured here: relative caspase fold change +Dox/-Dox
[13] = measured here: total cells with miR-34 induction, stronger effect = lower value
[14] = measured here: total cells without miR-34 induction

Sequence of Calcium-activated potassium channel subunit alpha-1 (Homo sapiens) + Leucine-rich repeat-containing protein 26 (Homo sapiens) (Q2I0M4 whole entry, looked up, one chain of several): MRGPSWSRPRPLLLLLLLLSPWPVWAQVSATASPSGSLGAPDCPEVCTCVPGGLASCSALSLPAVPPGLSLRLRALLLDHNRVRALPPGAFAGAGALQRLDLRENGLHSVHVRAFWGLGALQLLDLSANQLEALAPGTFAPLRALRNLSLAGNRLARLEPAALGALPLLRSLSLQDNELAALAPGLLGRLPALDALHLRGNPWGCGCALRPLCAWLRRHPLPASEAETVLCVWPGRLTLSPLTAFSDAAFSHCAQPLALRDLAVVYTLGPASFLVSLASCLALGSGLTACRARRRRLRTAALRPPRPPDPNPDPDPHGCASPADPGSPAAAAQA

CC(C)C[C@H](NC(=O)[C@@H](COC(C)(C)C)NC(=O)[C@H](Cc1ccc(O)cc1)NC(=O)[C@H](CO)NC(=O)[C@H](Cc1c[nH]c2ccccc12)NC(=O)[C@H](Cc1cnc[nH]1)NC(=O)[C@H]1CCC(=O)N1)C(=O)N[C@H](CCCN=C(N)N)C(=O)N1CCC[C@@H]1C(=O)NNC(N)=O
inactive: mean signal [1] 236

CC(=O)OCC(=O)C12OC(C)(C)O[C@@H]1C[C@H]1[C@@H]3C[C@H](F)C4=CC(=O)C=CC4(C)[C@@]3(F)[C@@H](O)CC12C (some centres undefined)
inactive: mean signal [1] 228

COCCCCC(=NOCCN)c1ccc(C(F)(F)F)cc1
8360 and 9280 and 6710: cell count [7, 14]
inactive: parasite load remaining [2] 46.6% | fluorescence ratio [3] 0.97 | inhibition [4] -1.98% | inhibition [5] -0.1% | fluorescence ratio [6] 0.89 | fold change [7, 11] 0.929 and 0.879 and 0.949 | z-score [8] -0.79 and -1.17 | log fold change Tl+ flux (F380Y) -0.0607 | log fold change Tl+ flux (F380Y/beta2Delta) -0.0598 | log fold change Tl+ flux [9] -0.0791 | log fold change Tl+ flux (R275C) -0.0449 | log fold change Tl+ flux (R275C/beta1) 0.0249 | log fold change Tl+ flux (R275C/beta2Delta) 0.0321
7760 and 8160 and 6370: cell count [7, 13]
56.9%: viability [2]
2.57 and 0.586 and 0.773: fold change [7, 12]

CCC(=O)NS(=O)(=O)c1ccc(-c2c(-c3ccccc3)noc2C)cc1
inactive: parasite load remaining [2] 75.3% | z-score [10] 1.11 | mean signal [1] 273 | fold change [7, 11] 0.873 | z-score [8] 0.78 | log fold change Tl+ flux (F380Y) 0.0552 | log fold change Tl+ flux (F380Y/beta2Delta) 0.000846 | log fold change Tl+ flux [9] 0.0287 | log fold change Tl+ flux (R275C) 0.0383 | log fold change Tl+ flux (R275C/beta1) -0.00911 | log fold change Tl+ flux (R275C/beta2Delta) -0.00297
9000: cell count [7, 13]
10300: cell count [7, 14]
1.74: fold change [7, 12]
68.9%: viability [2]

CC1c2cccc(O)c2C(O)=C2C(=O)[C@]3(O)C(O)=C(C(N)=O)C(=O)[C@@H](N(C)C)[C@@H]3C[C@@H]21 (some centres undefined)
1.44: fold change [7, 12]
97.3%: viability [2]
active: inhibition [5] 28.5%
inactive: parasite load remaining [2] 60.3% | fluorescence ratio [3] 1.04 | inhibition [4] -1.36% | fluorescence ratio [6] 0.95 | fold change [7, 11] 1 | z-score [8] -0.345 | log fold change Tl+ flux (F380Y) -0.00643 | log fold change Tl+ flux (F380Y/beta1) -0.038 | log fold change Tl+ flux (F380Y/beta2Delta) 0.00306 | log fold change Tl+ flux (F380Y/beta4) -0.0368 | log fold change Tl+ flux [9] 0.011 | log fold change Tl+ flux (R275C) -0.004 | log fold change Tl+ flux (R275C/beta1) -0.0442 | log fold change Tl+ flux (R275C/beta2Delta) -0.00508 | log fold change Tl+ flux (R275C/beta4) 0.0272 | log fold change Tl+ flux (R275C/Slo1WT/beta2) 0.0157
11000: cell count [7, 13] | cell count [7, 14]

CC1=C(C/C=C(\C)CCCC(C)CCCC(C)CCCC(C)C)C(=O)c2ccccc2C1=O (centres undefined)
inactive: mean signal [1] 243

COc1cc(N)c(Cl)cc1C(=O)N[C@@H]1CCN(CCCOc2ccc(F)cc2)C[C@@H]1OC
57.3%: viability [2]
6860: cell count [7, 14]
inactive: parasite load remaining [2] 13.5% | fluorescence ratio [3] 1 | inhibition [4] -2.77% | inhibition [5] -0.1% | fluorescence ratio [6] 0.96 | z-score [10] -0.527 | mean signal [1] 277 | fold change [7, 11] 0.991 | z-score [8] -0.47 | log fold change Tl+ flux (F380Y) 0.00662 | log fold change Tl+ flux (F380Y/beta2Delta) 0.0148 | log fold change Tl+ flux [9] -0.0526 | log fold change Tl+ flux (R275C) 0.0357 | log fold change Tl+ flux (R275C/beta1) -0.0487 | log fold change Tl+ flux (R275C/beta2Delta) 0.039
0.684: fold change [7, 12]
6800: cell count [7, 13]

O=C1CN(N=Cc2ccc([N+](=O)[O-])o2)C(=O)N1
active: log fold change Tl+ flux (R275C/Slo1WT/beta2) -0.117
54.9%: viability [2]
2: fold change [7, 12]
inactive: parasite load remaining [2] 0.39% | fluorescence ratio [3] 1 | inhibition [4] -3.18% | inhibition [5] -0.48% | fluorescence ratio [6] 1 | fold change [7, 11] 0.912 | z-score [8] -1.36 | log fold change Tl+ flux (F380Y) -0.0264 | log fold change Tl+ flux (F380Y/beta1) -0.025 | log fold change Tl+ flux (F380Y/beta2Delta) -0.0429 | log fold change Tl+ flux (F380Y/beta4) -0.00406 | log fold change Tl+ flux [9] 0.0181 | log fold change Tl+ flux (R275C) 0.0135 | log fold change Tl+ flux (R275C/beta1) -0.0666 | log fold change Tl+ flux (R275C/beta2Delta) 0.0336 | log fold change Tl+ flux (R275C/beta4) -0.0417
9510: cell count [7, 13]
10400: cell count [7, 14]

CC1(C)O[C@@H]2C[C@H]3[C@@H]4CCC5=CC(=O)C=CC5(C)[C@@]4(F)[C@@H](O)CC3(C)C2(C(=O)CO)O1 (some centres undefined)
inactive: mean signal [1] 258

CON=C(C(=O)N[C@@H]1C(=O)N2C(C(=O)O)=C(COC(N)=O)CS[C@H]12)c1ccco1
10600: cell count [7, 13]
inactive: parasite load remaining [2] 58.2% | fluorescence ratio [3] 1.07 | inhibition [4] -4.09% | inhibition [5] 10.2% | fluorescence ratio [6] 1 | fold change [7, 11] 0.935 | z-score [8] -0.2 | log fold change Tl+ flux (F380Y) 0.0216 | log fold change Tl+ flux (F380Y/beta1) 0.0158 | log fold change Tl+ flux (F380Y/beta2Delta) 0.00116 | log fold change Tl+ flux (F380Y/beta4) -0.0173 | log fold change Tl+ flux [9] -0.0114 | log fold change Tl+ flux (R275C) -0.0247 | log fold change Tl+ flux (R275C/beta1) -0.0484 | log fold change Tl+ flux (R275C/beta2Delta) -0.0289 | log fold change Tl+ flux (R275C/beta4) 0.0531 | log fold change Tl+ flux (R275C/Slo1WT/beta2) 0.0179
2.12: fold change [7, 12]
11300: cell count [7, 14]
88.2%: viability [2]

CC(=O)OCC(=O)[C@@]1(O)CC[C@H]2[C@@H]3CCC4=CC(=O)CCC4(C)[C@H]3[C@@H](O)CC21C (some centres undefined)
inactive: mean signal [1] 278
